Most compounds without a hit are left out; they make up all but 19% or so of the library.
TDP1 cell CPT: growth inhibition of DT40 Tdp1-/-;hTDP1 cells with camptothecin (screen for TDP1 inhibitors); chicken DT40 Tdp1-/-;hTDP1 cells + 20 nM CPT, ATP luminescence, 48 h; 420,000 tested, 12% active; Potency, µM (series often up to 46.2 µM), for the others: at the highest dose activity change, negative = growth inhibition, most hits filed as inhibitors; also: potency is read from the fitted curve at half-maximal effect; nearly all actives have a fitted effect of over 55% in size
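Cell growth measured by CellTiter-Glo luminescence after a minimum 48 h, 37 C compound exposure with 20 nM CPT in Tdp1-knockout DT40 cells stably expressing hTDP1, seeded 400/well; qHTS titration format.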
HT1080 IDH1KD tx: toxicity to HT-1080 IDH1 knockdown cells (counter line) | Potency, µM (highest dose often 46.1 µM), without a hit: at the top dose activity, negative = toxicity, most hits filed as cytotoxic | AID 686971 | HT-1080 IDH1 knockdown viability, ATP luminescence, 48 h | 360,000 tested, 2% active;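 also: potency is read from the fitted curve at half-maximal effect; 0% = DMSO wells and -100% = cell-free medium wells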
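Luminescent ATP read-out (CellTiter-Glo, 10 min at room temperature) after 48 h compound exposure at 37 °C gave viability of IDH1-knockdown HT-1080 cells. Activity was normalised to DMSO and cell-free wells, then fitted as concentration-response curves.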
HT1080NT lethal: kills 2HG-producing HT-1080-NT fibrosarcoma cells. HT-1080-NT fibrosarcoma viability, CellTiter-Glo ATP luminescence, 48 h. Potency, µM (doses to about 46.1 µM), for the others: at the top dose activity, negative = less viability, most hits filed as cytotoxic. 360,000 tested, 1.6% active. AID 686970;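 also: NT is the 2HG producing partner of a matched IDH1 knockdown line; potency is read from the fitted curve at half-maximal effect; 0% = DMSO-treated cells and -100% = media-only wells without cells; nearly all actives have a fitted effect of over 55% in size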
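Viability by CellTiter-Glo luminescence after 48 h compound exposure at 37C of HT-1080-NT cells (750/well, RPMI, 5% FBS). % activity scaled between DMSO wells and medium-only wells, then curve-fitted and categorized by curve class.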
TDP1 cell noCPT: qHTS for Inhibitors of human tyrosyl-DNA phosphodiesterase 1 (TDP1): qHTS in cells in absence of CPT; DT40 Tdp1-/- hTDP1 cells, no CPT, ATP luminescence, 48 h; 420,000 tested, 15% active; Potency, µM (highest dose often 46.2 µM), for the others: at the highest dose activity change, negative = growth inhibition, hits mostly inhibitors; also: potency is read from the fitted curve at half-maximal effect; nearly all actives have a fitted effect of over 55% in size
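Chicken DT40 Tdp1-/- cells complemented with human TDP1, screened without camptothecin (DMSO vehicle only), 400 cells/well. Compounds pin-transferred, cells incubated at 37 °C for at least 48 hr. Growth read as ATP-dependent luminescence (CellTiter-Glo, 30 min at RT).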
IL-1B inflam inh: blocks inflammasome-driven IL-1 beta release; THP-1 LPS/ATP IL-1B secretion, AlphaLISA, 16 h; stronger effect = lower value; AID 743279; activity change, % at 57.5 µM; 360,000 tested, 4.7% active; in the data active = activity change below about -50%; inconclusive = mostly about -30% to -49%
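THP-1 cells pretreated 1 hr with compounds (up to 57.5 uM final), then stimulated with LPS (250 ng/mL final) plus ATP (1.25 mM final); secreted IL-1B measured by AlphaLISA after 16 hr, decreased signal indicating inhibition.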
Starred values were filed as active, the others as inactive; ? = inconclusive; / = no result given; [ ] = remark or other dose. Unless noted, calls follow the shape of the dose curve; as a rule, active = well fitted curve in the direction sought with a large enough effect; inconclusive = small, poorly fitted or top-dose-only effect, or another doubt; inactive = no such curve, though single readings can be large; an effect the other way counts as inactive or inconclusive. Unless noted, % is scaled to controls: 0 for no effect and ±100 for the full control effect.

SMILES	TDP1 cell CPT	HT1080 IDH1KD tx	HT1080NT lethal	TDP1 cell noCPT	IL-1B inflam inh
Cc1ccc(S(=O)(=O)N/N=C\c2ccc3c(c2)OCO3)cc1C	2%	13%	1%	-17%	-15
O=c1[nH]c(=O)n2c(c1-c1ccccc1)OC(CBr)C2 (stereo not given)	-8%	5%	3%	-17%	4
COc1ccccc1N(C)S(=O)(=O)c1ccc(C(=O)N2CCC2)cc1	?	4%	-13%	?	9
O=C(O)Cc1cccc(=O)c(O)c1C(=O)O	4%	-2%	0%	-2%	7
CCOC(=O)c1cc(C)n(CC2CCC(C(=O)Nc3cccc(C(C)=O)c3)CC2)c1C (stereo not given)	23µM*	/	/	26µM*	/
Cc1cc(=O)oc2cc(OCC(=O)Nc3c(Cl)cccc3C(F)(F)F)ccc12	?	-23%	-23%	13µM*	-11
COc1ccc(-c2nc3c4ccccc4ccn3c2Cc2ccccc2)cc1OC	?	?	?	16µM*	-15
CCOc1ccc(-c2onc(C(F)(F)F)c2-c2cscn2)c(O)c1	11µM*	?	-27%	?	-2
O=C(Cn1cc(C(F)(F)F)ccc1=O)N/N=C/c1ccccc1O	16µM*	15µM*	?	7.3µM*	116
Cc1ccc(Cl)cc1N1CCN(Cc2nc3c(c(=O)[nH]c(=O)n3C)n2Cc2ccccc2F)CC1	?	?	?	23µM*	?
COc1cccc(OCC(O)CO)c1 (stereo not given)	-10%	-1%	4%	2%	3
Cc1ccc2c(c1)N(C(=O)CCC(=O)Nc1ccc(F)cc1F)CC(C)O2 (stereo not given)	5.2µM*	/	/	7.3µM*	/
COc1ccc(C(=O)CCN2CCCC(C)C2)cc1 (stereo not given)	23µM*	-2%	?	?	-24
CCN(c1ccccc1)S(=O)(=O)c1ccc(C(=O)Nc2ccncc2)cc1	23µM*	-21%	-8%	21µM*	-15
Cc1nccn1CCCNC(=O)C1CCC(=O)N(Cc2ccccc2F)C1 (stereo not given)	-1%	-1%	4%	19%	-23
COc1cc(OC)c(OC)cc1CCC(C)NCCC(c1ccccc1)c1ccccc1 (stereo not given)	6.5µM*	?	?	5.8µM*	-65*
CCCCn1c(N)c(S(=O)(=O)c2ccc(C)cc2)c2nc3ccccc3nc21	-101%	?	?	?	-81*
Cc1cccc2c1-c1sc(C(=O)NCCCN3CCN(c4ccccc4F)CC3)cc1CO2	?	/	/	6.5µM*	/
COc1cc2c(cc1NC(=O)c1cccc(F)c1)CCCC2	?	6%	6%	?	-3
CN(C)c1ccc(/C=C2\C=Cc3cc(N)ccc32)cc1	?	/	/	11µM*	/
O=C(NCC(=O)N1CCC(Cc2ccccc2)CC1)c1ccc(Cl)cc1	16µM*	0%	-3%	?	-52*
Cn1nc(C(F)(F)F)c2cc(C(=O)Nc3ccc(F)cc3F)sc21	11%	10%	27%	1%	/
O=C(/C=C/c1ccc2ccccc2n1)N1CCN(S(=O)(=O)c2ccccc2F)CC1	23µM*	-21%	-12%	18µM*	-76*
CC(=O)Nc1ccc(/C=C2\Sc3ccccc3C2=O)cc1	5%	8%	4%	-3%	12
C/C=C1\[C@H]2C=C(C)C[C@]1(N)c1ccc(=O)[nH]c1C2	-4%	/	/	-3%	/
SMILES	TDP1 cell CPT	HT1080 IDH1KD tx	HT1080NT lethal	TDP1 cell noCPT	IL-1B inflam inh
CC1=C(C#N)C(C)(C)C(C#N)=C(C)N1	-29%	0%	-4%	?	5
COc1cccc(CNC(=O)CSc2cc(C)[nH]c(=O)n2)c1	18%	/	/	0%	/
CCCCn1c(CN2CCN(c3cccc(Cl)c3)CC2)nc2c1c(=O)[nH]c(=O)n2C	3.3µM*	3.5µM*	5µM*	3.3µM*	39
O=C(O)C1CC(O)CN1C(=O)c1ccco1 (stereo not given)	1%	3%	13%	-2%	8
O=C(C1c2ccccc2Oc2ccccc21)N1CCN(c2ccc(Cl)cc2)CC1	?	?	?	15µM*	?
CCOC(=O)c1sc2nc(CC(=O)OC)nc(NCc3ccc(Cl)cc3)c2c1C	4.1µM*	15%	2%	5.8µM*	?
CC(C)CN(C(=O)C1=NN(c2ccccc2)C(=O)CC1)c1c(N)n(Cc2ccccc2)c(=O)[nH]c1=O	-9%	5%	0%	12%	10
O=S(=O)(c1ccccc1)c1nc(-c2ccccc2)oc1N1CCCCC1	?	-8%	-2%[9.24 µM]	16µM*	?
O=C(C[n+]1ccccc1)N/N=C/c1ccc(Cl)c(Cl)c1	-5%	2%	-1%	-7%	-8
COc1ccc(CCN(C)C2CC(=O)N(c3ccccc3)C2=O)cc1OC (stereo not given)	9.2µM*	5%	8%	?	21
Cc1ccc(S(=O)(=O)NCc2ccc(C(=O)N3CCN(c4ccccn4)CC3)cc2)cc1	?	0%	-3%	?	-6
COc1ccc(NC(=O)c2ccc3[nH]c(C)cc(=O)c3c2)cc1	1%	/	/	-17%	/
Cc1ccc(NC(=O)/C(C#N)=C/c2ccc(C)s2)c(C)c1	1%	-15%	-12%	-22%	-7
COc1ccc(OCC(O)Cn2c(N3CCCCC3)nc3c2c(=O)n(C)c(=O)n3C)cc1 (stereo not given)	?	-2%	-8%	16µM*	35
O=C(CCS(=O)(=O)c1ccccc1)N1CCN(c2ccc(F)cc2)CC1	-24%	-3%	-4%	-15%	-1
c1ccc2sc(SSc3nc4ccccc4s3)nc2c1	12%	/	/	-12%	/

From PubChem
